Drawing on the supplement of paper PMC10681739, this text covers RUNX1 binding intensity for 62 sequences.

± gives the standard deviation of the averaged measurements. Over roughly 4,000 sequences, “arbitrary fluorescence units” has its median near 830; the highest 2% begin near 6,500. What follows is part of a selection rich in the highest values, with near analogues and random picks from the rest.

Chain of RUNX1 (Q01196 whole entry): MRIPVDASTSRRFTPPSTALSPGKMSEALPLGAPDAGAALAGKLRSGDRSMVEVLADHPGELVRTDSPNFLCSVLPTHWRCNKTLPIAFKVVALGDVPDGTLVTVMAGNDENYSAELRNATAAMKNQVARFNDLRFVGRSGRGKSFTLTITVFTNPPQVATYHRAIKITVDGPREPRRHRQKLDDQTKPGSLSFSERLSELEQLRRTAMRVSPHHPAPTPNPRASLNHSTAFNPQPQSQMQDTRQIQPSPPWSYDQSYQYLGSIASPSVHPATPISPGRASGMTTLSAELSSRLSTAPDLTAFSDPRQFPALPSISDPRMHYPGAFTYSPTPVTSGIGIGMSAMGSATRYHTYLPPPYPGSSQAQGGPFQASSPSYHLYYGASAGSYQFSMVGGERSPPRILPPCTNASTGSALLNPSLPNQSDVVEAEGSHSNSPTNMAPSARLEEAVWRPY

The target in the assay is RUNX1 (UniProt Q01196). Description: RUNX1 binding intensity (PBM fluorescence), RUNX1 alone (arbitrary fluorescence units); higher = stronger binding. The note with it: RUNX1 concentration 2 nM; ETS1 concentration 0 nM. The protocol:
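gcPBM on 36-bp genomic-derived probes (partner site mutated) containing one RUNX1 site and no ETS1 site. Recombinant human RUNX1 (2 nM) was incubated alone or with ETS1 (25 nM) and detected by anti-RUNX1 antibody fluorescence. Values are medians over 4 replicate spots (not normalised). The probes sit in constant array flanks that are not printed.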
TGCTTCCCTTCAGTGCCGACAGCGAAAACCGCTGCC yielded an RUNX1 binding intensity of 795.
As to TCAGAACTTGGTTTTGAGAGTTTACTGTTTTCTTGA, the RUNX1 binding intensity is 785.
For AATTAAATTGTGGTAGATAGTAAAAGGACGTAGTTA the value was 943.
Regarding CATTCATGTGGCTTATAGGCACACCCTGCCTGCCTA, the RUNX1 binding intensity stood at 824.
On to AGTTGCATACGCGGTATTGGGCAGGCAATGGCAGGG, for which the RUNX1 binding intensity is 738.
As to GCCGTGAATGCGGGCTCTCCTGCCGTAAGCTGCCCC, the RUNX1 binding intensity stood at 824.
CACCTTTGTTGTGGTTTGTAAACGGAGACAAAAACA registered an RUNX1 binding intensity of 1460.
Turning to GTTTTCAAGGCAGCAAGTGGCTGTGGTGGCACGGAG, the RUNX1 binding intensity stood at 837.
Sequence AGCTGAGGTCGCGGTGCAGCAGCAGCAAACGTGATA yielded an RUNX1 binding intensity of 1010.
GGCGCCTCTTTGCGCCCCCGCCCACAATCGAGCGCA registered an RUNX1 binding intensity of 826.
Sequence TGTGGCAACCACAGCCCCAAAACAAAGAGGAGACAC displayed an RUNX1 binding intensity of 1040.
For CGGCCCCCGGGGTGGTTAGCGCTTACGGGGTCGAAG the value was 714.
TCCTGTGGCTTTGGGGTTCCTTGTTGCCTGGGCTGG registered an RUNX1 binding intensity of 1110.
As for GTGACCACTGCCTAGTTACTGCCAGCTGAACGAAGG, the RUNX1 binding intensity amounted to 729.
The sequence GGTGGACCTGTGGTTTGCAACACAGAAAGAGGTGGC returned an RUNX1 binding intensity of 1580.
Sequence AGCGCCACCGCAGTGATGCAAGTCGGCAGTTGTAGT showed an RUNX1 binding intensity of 926.
As to TCCTCCGTTCCCGTAGTTCCGAGTTGCGGTTTCTCC, the RUNX1 binding intensity turned out to be 7620.
In the case of TGAAGGCAATTGACGAACACGTGACGCGGTCGGGCG, the RUNX1 binding intensity is 721.
On to TAGGTCTGTGGGTGACGTCTGTTTACTGTGATTGAA, for which the RUNX1 binding intensity came out at 842.
Sequence ACGTCTGTTTACTGTGATTGAAACCGCAAGAAGAAG displayed an RUNX1 binding intensity of 9630.
As to AGAGTCTTTTTTACTGAGCGTTTGCGGTTTTGACTT, the RUNX1 binding intensity amounted to 8560.
ACTCTGCGGCCCAGCTGCTTCTGTGCACAGGCAATA yielded an RUNX1 binding intensity of 791.
For GTCGCCGGGATCACCGCAAACGCTTGCTGCTTGCGC the value was 1190.
As to CATGAGAAACACCCTGCCCAACCACCTGACTACAAG, the RUNX1 binding intensity turned out to be 1080.
For TCGCCCGCCGCTTCATGTCGCGGCGCCGCAGAGGCC the value was 781.
Turning to GCCCCTCTTTCTGACTCACACAACCGCCTCTAGTCT, the RUNX1 binding intensity amounted to 1540.
TTGATAGCAAACCACACTCGGCACAGAAAGGAGAAC came in with an RUNX1 binding intensity of 1020.
On to AGCCGTGGTCAGCAGCAGCACGACTGCCGCCTCCGC, for which the RUNX1 binding intensity came to 770.
Consider ATTTCCATTTACGGACTCTTCTCCTGCCCGCAGGGC, for which the RUNX1 binding intensity came to 1020.
For CCCCTTGCCGTTCTCCGAAAGTGCGCGGGTTGGAGC the value was 868; for CCTTTGTTGTGGTTTTTGCAGAAAGAGAAGGGTTAG, 10600 ± 540; for AGTGCTGTGGTTTGACTTTGTTTTTACTGTAGCCAG, 1880.
TTACAGGGGCCGGGAGTGGCCTGCGGGCGGAGAAGT: the RUNX1 binding intensity stood at 738.
TTTGCACACATGCTGGCCTCCGCCTGACCACCTCCT registered an RUNX1 binding intensity of 985.
On to GGTGTTACACCGCAGCCTTCCATGAAGGGGCAGGGG, for which the RUNX1 binding intensity is 1220.
Sequence AGGCTTTGCTGCCACAAACTTTCGTGCCACGAACCT registered an RUNX1 binding intensity of 779.
Sequence GAAACCACAACCTACCCCAGCCTTACTTTCGGGCGC registered an RUNX1 binding intensity of 3300.
For CTGCCTGCCCCACAGCATGCAGGGACAGGCAGTGGG the value was 633; for CGTTTACTGTGGCTGCAGCTCTCCCCACCCACACAC, 979.
For GTAGTAAGTTGTGGTTAAAAGAGAGGACGTTCAGAG the value was 7590; for GCAACCGCACTCCGAAAGCTCTGGGCCTGAAGAGTC, 943; for ACCTGATGCCGGGGCACCGCCAGATGTGGCCACGAG, 872.
ATGTTAACACCCTGCCATGAAAACCGCAAGAAGGGC came in with an RUNX1 binding intensity of 11200.
For GACGCAGCATGAGGTGGAGGTGTAGAATGTGGTGCT the value was 760.
Take CCAGCATGTGGGCTCTGAACCTGAAGCAACAGGCTC: the RUNX1 binding intensity was 796.
The sequence GAGGCGTTGCCGCCTCCTTTTCGCGGTTGCCTTCTC yielded an RUNX1 binding intensity of 988.
Turning to TTTAATTCTGTGGTTAGAAGTAAAAGGACGTAAAGG, the RUNX1 binding intensity amounted to 3370.
In turn, GCCGATGAGGAGGTGAGGGCCAACCACACTGCTCAG yielded an RUNX1 binding intensity of 870.
Regarding GGTCTGGAGGACGTTTGCAGCTGCTGTGGGTGGTGG, the RUNX1 binding intensity was found to be 787.
TCGTGAAAAAGGAGGTGGATAAAGTGGTTACGGCAA: the RUNX1 binding intensity amounted to 779.
In the case of TTGTGGTAGGGAAATCCACTTACCCCCTCCTCATGT, the RUNX1 binding intensity is 808.
Take CTACCGGGAGTGCGGGTCGCGCTTCAGGCGGCGTCC: the RUNX1 binding intensity stood at 724.
With CCATTCTTACGGTGGAGATGGCTGCGGCCGTGGCGG the figure was 815; with TGACGGCTGCACGGGCGCAGCGGCGGCCCGCAGGGG, 736.
For CCGAGTGGCGGTTGTTTCAAGATGGCGGAGGTGGCA the value was 789.5 ± 6.2; for AACTTGTGGGGTTTTCTTCTGATCTTGCTCCCCGCT, 998.
For GGTGGACCTGTGGTTTGCAACACAGAAAGAGACTAT the value was 1640; for AACTGGGCTGAAAGAACGGCTAACCGCAAGCTGCCG, 13200.
Turning to TCAAGAAAACAGTAAACTCTCAAAACCAAGTTCTGA, the RUNX1 binding intensity was determined as 736.
With GCAATCTTGACCACAACATGGAGACAGGCAATCAAA, the RUNX1 binding intensity was 1540.
Sequence CCACTAGCAGCAAAACGGGCCGAGGGACCGCAAGCA yielded an RUNX1 binding intensity of 821.
On to CCGGGACCGCGGCTTGGGCTCACGGCCACTGCCGAC, for which the RUNX1 binding intensity was 703.
